High-throughput results (PubChem BioAssay)
A selection: hits, their analogues and other compounds. The true share with any hit is near 7.3%.
IP6K1 inh – blocks human inositol hexakisphosphate kinase 1. Q92551. IP6K1 kinase, ADP-Glo luminescence, 2 h; active compounds read low. activity change, % (series mostly up to about 58 µM). 140,000 tested, 0.81% active. AID 1645851; in the data active = activity change below about -25%
Target sequence (Q92551 whole entry, looked up): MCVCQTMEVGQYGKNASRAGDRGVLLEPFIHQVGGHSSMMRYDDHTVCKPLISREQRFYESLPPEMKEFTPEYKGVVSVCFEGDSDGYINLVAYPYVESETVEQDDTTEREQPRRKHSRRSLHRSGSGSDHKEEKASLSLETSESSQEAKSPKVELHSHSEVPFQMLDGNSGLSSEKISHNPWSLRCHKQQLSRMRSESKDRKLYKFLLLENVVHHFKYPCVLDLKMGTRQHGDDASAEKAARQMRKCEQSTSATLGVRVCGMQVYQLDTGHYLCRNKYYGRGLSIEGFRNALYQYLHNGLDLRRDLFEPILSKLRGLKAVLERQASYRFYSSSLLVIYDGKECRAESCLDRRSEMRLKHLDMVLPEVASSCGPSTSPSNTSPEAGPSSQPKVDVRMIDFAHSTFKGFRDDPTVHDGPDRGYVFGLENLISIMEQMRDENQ
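ADP-Glo luminescence measures ADP made by human IP6K1 during a 2 h RT reaction with ATP/IP6 (mix at 1.3 mM/130 uM); top library doses 57.5 and 19.1 uM final.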
HEK cytotox – cytotoxic compounds in HEK 293 cells; HEK 293 viability, ATP luminescence (CellTiter-Glo), 48-72 h; Potency, µM (series often up to 115 µM), without a hit: at the top dose activity change, negative = cytotoxicity, actives largely listed as inhibitors; 94,000 tested, 6.6% active; note: potency is the fitted concentration of half-maximal effect; nearly all actives have a fitted effect of over 60% in size
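CellTiter-Glo luminescence (cellular ATP) was read after 48 or 72 hr of compound exposure at 37 degree Celsius. Cells were HEK 293 plated at 250 cells/well.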
HEK293 viab – counter-screen for SNCA expression inhibitors: cell viability; 150,000 tested, 0.12% active; HEK-293-SNCA-luc viability, GF-AFC fluorescence, 24 h; Potency, µM (series often up to 57.1 µM), inactives show at the top dose activity change, negative = cytotoxicity, usual class: cytotoxic; AID 1671193;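 note: potency is the fitted concentration of half-maximal effect; 0% = DMSO-treated cells and -100% = medium-only wells without cells; nearly all actives have a fitted effect of over 30% in size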
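Cytotoxicity counterscreen: after 24 h compound treatment of genome-edited SNCA-luciferase HEK-293 cells, live-cell protease substrate GF-AFC read by fluorescence after 30 min; activity scaled between DMSO (0%) and medium-only (-100%), curves Hill-fitted.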
SNCA expr inhib – reduces expression of the alpha-synuclein gene; HEK-293 SNCA-luciferase knock-in, luminescence, 24 h; 140,000 tested, 0.17% active; Potency, µM (highest dose often 57.2 µM), without a hit: at the top dose activity change, negative = inhibition, usual class: inhibitors; AID 1671194;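 note: potency is the fitted concentration of half-maximal effect; plate controls were DMSO cells for no effect and cell-free wells for full effect; nearly all actives have a fitted effect of over 45% in size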
NIH3T3 tox – cytotoxic compounds in NIH 3T3 cells | NIH 3T3 viability, CellTiter-Glo ATP luminescence, 48-72 h | Potency, µM (highest dose often 96.7 µM), inactives show at the highest dose activity change, negative = cytotoxicity, most hits filed as inhibitors | 94,000 tested, 4.3% active | AID 1345082; note: potency is the fitted concentration of half-maximal effect; nearly all actives have a fitted effect of over 55% in size
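Cytotoxicity is measured as loss of cellular ATP: NIH 3T3 cells (400/well) are exposed to compound for 48 or 72 hr at 37 °C, then CellTiter-Glo luminescence is imaged after 10 min at room temperature.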
FLuc inh – inhibitors of firefly (Photinus pyralis) luciferase | purified P. pyralis luciferase, luminescence, biochemical | P08659 | Potency, µM (doses to about 115 µM), actives largely listed as inhibitors | 76,000 tested, 2.5% active | AID 1347043; note: potency is the fitted concentration of half-maximal effect; nearly all actives have a fitted effect of over 65% in size
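Cell-free enzyme assay, 10nM P. pyralis luciferase, luciferin and ATP each at 10uM. Inhibition profiled over a 6-point titration, read as luminescence.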
The depositor's hits bear a star; i = inactive; ? = inconclusive; / = not tested or not shown; ! = not confirmed by another sample; [ ] = remark or other dose. Unless noted, calls come from the whole dose curve; as a rule, active = well fitted curve in the direction sought with a large enough effect; inconclusive = small, poorly fitted or top-dose-only effect, or another doubt; inactive = no such curve, though single readings can be large; an effect the other way counts as inactive or inconclusive. Unless noted, % is set by controls: 0 for no effect and ±100 for the full control effect.

SMILES	IP6K1 inh	HEK cytotox	HEK293 viab	SNCA expr inhib	NIH3T3 tox	FLuc inh
CCC1=C(C(=O)OC)C(c2ccc(C)cc2C)N2C(CC(=O)N3CCCC3)=CSC2=N1 (configuration not stated)	-12	?	-9%	4%	-31%	i
COc1ccc(Nc2ccc3c(n2)CN(Cc2ccc(F)cc2)C(=O)CO3)cn1	-20	89µM*	-11%[87.6 µM]	1%[87.6 µM]	?	i
Cc1c(-c2ccccc2F)[nH]c2ccc(CNC(=O)Cn3ccc(=O)[nH]c3=O)cc12	-3	45µM*	-10%	50%	45µM*	10µM*
CC[C@H]1CN(C(=O)Nc2cccc(C(F)(F)F)c2)CC[C@H]1CC(=O)O	-6	-8%[172 µM]	-1%[87.6 µM]	-20%[87.6 µM]	-8%[138 µM]	i
COc1ccc(NC(=O)N2Cc3[nH]cnc3C[C@H]2c2nc(-c3ccc(F)cc3)no2)cc1	6	?	?	13%[87.6 µM]	50µM*	?
CCNC(=O)N1CCC(Cc2ccc(C(=O)Nc3cccc(F)c3)cc2)CC1	-4	40µM*	-11%	169%	?	25µM*
CCCNC(=O)[C@@H]1Cc2cn(Cc3c(C)noc3C)c3cccc(c23)[C@H](CC(C)C)N1	8	25µM*	-17%[87.6 µM]	?	71µM*	i
CC(=O)N1CCC2(CC1)OC(=O)N(Cc1ccccc1)C2(C)c1ccccc1 (configuration not stated)	27	-23%[172 µM]	8%[87.6 µM]	14%[87.6 µM]	25µM*	i
Cc1ccc(C(=O)N2CCC(N3C(=O)CCC3C(=O)NCc3ccccc3)CC2)cc1 (configuration not stated)	-6	i	7%	-11%	i	i
CN(C)[C@@H]1CN(C(=O)c2cccn2C)CC[C@]1(O)c1ccccc1	22	-9%	13%	22%	3%	i
O=C(NCCCN1CCOCC1)c1cccc2c1CCN2C(=O)Nc1ccc(F)cc1	-6	-29%	10%	122%	-10%	25µM*
O=C1NCCCCCCN(C(=O)CCC2CCCC2)[C@H]2C[C@H](c3nc(Cc4ccccc4)no3)C[C@@H]12	0	32µM*	-10%	18%	?	i
O=C(NCCc1ccc(Cl)cc1)c1nc2sccn2c1-c1ccc(C(F)(F)F)cc1	10	40µM*	-22%	?	20µM*	/
CCc1ccc(CNC(=O)c2ccc3c(c2)N(C)C2CCCCN2C3=O)cc1 (configuration not stated)	-14	?	?	?	?	?
CC1=NOC2(CCN(Cc3ccc(C(F)(F)F)cc3)CC2)C1	3	?	-3%[87.6 µM]	50%[87.6 µM]	?	i
CC[C@@H]1C(=O)N(C)c2cnc(Nc3ccc(C(=O)NC4CCC(N5CCN(CC6CC6)CC5)CC4)cc3OC)nc2N1C(C)C (some centres not stated)	-2	/	30µM*!	43%	/	/
COc1ccc(C(=O)Nc2nc3c(s2)C[C@@H]2[C@](C)(CO)[C@H](O)CC[C@@]2(C)[C@@H]3CC(=O)NCc2ccccc2)cc1	-5	-16%	-5%	2%	?	i
CSc1cccc(NC(=O)CN2C(=O)NC3(CCS(=O)(=O)CC3)C2=O)c1	-8	-3%	-7%	46%	-7%	i
COc1ccc(Cn2c(-c3ccc(F)cc3)nc(C)c(CCO)c2=O)cc1F	-13	?	7%	14%	?	i
COc1ccc(Cn2c3c(c(=O)n2Cc2ccccc2)CCN(C(=O)c2cccc(O)c2)C3)cc1	6	-5%	-1%	19%	?	i
Cc1ccccc1NC(=O)Cn1c(-c2ccc(F)cc2)nc(C)c(CCO)c1=O	1	?	-19%	14%	-16%	i
COCc1cc(NCc2cccnc2Oc2cccc(C(F)(F)F)c2)ncn1	2	50µM*	-2%	2%	-32%	i
Cc1noc(C)c1-c1cc(-c2cccc(N3CCOCC3)c2)cn2cncc12	-13	?	-6%[87.6 µM]	5%[87.6 µM]	18µM*	i
CCN(CC)C(=O)c1sc2c(c1C)c(=O)n(Cc1ccccc1)c(=O)n2CC(=O)Nc1ccc(OC)cc1	28	/	-6%	-6%	/	/
COc1ccc(C(=O)N2CCC3(CC2)NCCc2c3[nH]c3ccccc23)cc1	10	79µM*	-6%[12.5 µM]	11%	-34%	i
SMILES	IP6K1 inh	HEK cytotox	HEK293 viab	SNCA expr inhib	NIH3T3 tox	FLuc inh
CC(C)c1ccc(CC(=O)N2CCCc3ncc(C(=O)Nc4ccn(C)n4)cc32)cc1	8	89µM*	-2%[87.6 µM]	-20%[87.6 µM]	?	i
Cc1ccc(Nc2ccnc(N3CCN(C(=O)c4ccc(C)cc4)CC3)n2)cc1	-7	?	2%	36%	?	/
CC1(C)CC(Nc2nccc(-c3cnn(-c4ccccc4)c3)n2)CC(C)(C)N1	1	?	-7%	2%	20µM*	i
O=C(NC[C@H]1Cn2c(-c3ccc(F)cc3)cnc2CO1)c1ccc(Cl)cc1	1	89µM*	-20%[87.6 µM]	-28%[87.6 µM]	?	?
Cc1nn2c(c1-c1ccccc1[S+](C)(=O)[O-])N(Cc1ccccc1F)CCC2	25	?	-9%[87.6 µM]	?	32µM*	i
CN(Cc1ccccc1)Cc1nc2c(n1Cc1ccccc1)C(=O)N(Cc1ccccc1F)CCN2	-9	40µM*	-29%	-11%	?	i
O=C(CC1CCCN(c2cnn(CC3CC3)c(=O)c2)C1)N1CCN(c2ccccn2)CC1 (configuration not stated)	4	?	1%	11%	?	i
O=C(CSc1ccccc1)N1CCc2c([nH]c3ccccc23)C1c1ccc(F)cc1 (configuration not stated)	9	/	-18%	?	/	/
O=C(Nc1cnc(-c2cccc(Cl)c2)nc1)c1nccc2ccccc12	-4	?	-8%	13%	?	i
CCOc1ccc2c(n1)CCN(C(=O)Cc1ccccc1)C2	-10	9%	-9%[12.5 µM]	29%	-7%	i
COc1ccc(C(=O)N2CCc3nc(-c4ccc(Cl)cc4)nc(-c4ccccc4)c3C2)cc1	-8	40µM*	-2%	-15%	?	i
O=C1[C@@H]2C[C@@H](O)CN2C2(CN(Cc3cccc(F)c3)C2)C(=O)N1Cc1ccccc1	-8	-6%[172 µM]	7%[87.6 µM]	24%[87.6 µM]	-20%[174 µM]	i
Cc1ccc(NC(=O)c2ccc3c(c2)N(S(C)(=O)=O)CC3)cc1	3	?	2%	-26%	-19%	1.3µM*
CC(=O)Nc1ccc(CN2CC(Oc3ccc(F)c(C)c3)C2)cc1	4	?	3%[87.6 µM]	27%[87.6 µM]	?	i
O=C(NCC1CCCO1)c1ccc2oc(-c3ccc(C(F)(F)F)cc3)nc2c1 (configuration not stated)	-1	18µM*	-3%	88%	-20%	i
Cc1noc(C)c1-c1cc2c(cc(C)n2C)c(-c2cccc(O)c2)n1	-14	?	10%[87.6 µM]	39%[87.6 µM]	?	i
